PubChem BioAssay (NCI)
The panel holds about 83,000 compounds, 20% with a hit somewhere; the sample as a whole holds those more often.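 Percent growth is the endpoint: 0 to 100 indicates growth inhibition (40 means 60% inhibition), 0 means no net growth, and negative values indicate cell death.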 Values without a mark were called inactive. Activity calls are given as the source filed them. The calls were made as follows: active = growth percent below 10; inactive = the rest.

Tests used:
Experiment in all cases: NCI-60 one-dose screen, 48 h (100 = growth as untreated, 0 = no growth, -100 = all killed)
Details in all cases: 10 µM unless noted
T-47D breast = tested on: T-47D breast
BT-549 breast = tested on: BT-549 breast
MDA-MB-435 melanoma = tested on: MDA-MB-435 melanoma
SW-620 colon = tested on: SW-620 colon
MCF7 breast = tested on: MCF7 breast
HCT-116 colon = tested on: HCT-116 colon
HCC-2998 colon = tested on: HCC-2998 colon
KM12 colon = tested on: KM12 colon

SMILES	growth (T-47D breast)	growth (BT-549 breast)	growth (MDA-MB-435 melanoma)	growth (SW-620 colon)	growth (MCF7 breast)	growth (HCT-116 colon)	growth (HCC-2998 colon)	growth (KM12 colon)
N=C1C(c2nc(-c3ccc(Br)cc3)cs2)=C(O)CN1Cc1cccnc1	46.3%	39.9%	53.4%	81.5%	77.9%	21.4%	85.9%	61.7%
COc1ccc(C(=O)COc2ccc(/C=C3\Oc4ccccc4C3=O)cc2)cc1	73.8%	114%	59.7%	110%	115%	92.9%	115%	107%
Nc1nc(N)c2c(n1)NC(c1ccccc1)C1CCc3ccccc3C1=N2 (stereo not given)	30.7%	39%	28.4%	58.9%	18.7%	26.1%	65.4%	39.1%
COC(=O)c1c2c(c(C)[n+]([O-])c1C)C(=O)C(NCc1ccc(F)cc1)=CC2=O	6.75% (active)	52.4%	-72.9% (active)	6.37% (active)	-0.8% (active)	1.27% (active)	25.7%	19.9%
COc1cc(C2CC(=O)Nc3c2c(C)nn3-c2nc3ccccc3[nH]2)c(OC)c2c1OCO2 (stereo not given)	67.2%	76%	-20.2% (active)	47.1%	45.3%	61.6%	97.5%	52.1%
COc1ccc(/C=C/c2c(C(=O)/C=C/c3cccs3)c(C)nc3ccccc23)cc1	47.8%	94.3%	68.5%	82.5%	53.9%	47.5%	85.6%	78.9%
CCc1ccccc1-n1c(N)c(C#N)c(-c2ccc(N(C)C)cc2)c(C#N)c1=O	80%	85.5%	100%	93%	94.9%	94.1%	104%	97.6%
Cc1cccc(Cc2cnc(NC(=O)/C=C/c3ccco3)s2)c1	37.2%	25.8%	-30.7% (active)	24.9%	14.9%	18.1%	6.44% (active)	13.3%
Cc1ccc(-n2c(-c3ccccc3)c(-c3ccccc3)c3c(SCC(=O)n4[nH]c(N)cc4=O)ncnc32)cc1	76.6%	99%	106%	90.3%	86.7%	78.2%	113%	98.1%
C=CCSc1nc2ccccc2cc1/C=N/O	67.6%	85.6%	95.1%	87%	78%	78.8%	93.9%	89.5%
Cc1ccc(/C=C/c2c(C(=O)/C=C/c3ccc(Cl)cc3)c(C)nc3ccccc23)cc1	1.89% (active)	-10.4% (active)	-47.5% (active)	-33.1% (active)	12.8%	-59.6% (active)	-82.1% (active)	-24.9% (active)
Clc1cccc(Cl)c1C(Nc1nc2ccccc2s1)Nc1nc2ccccc2s1	95.7%	92.1%	107%	106%	91.3%	99.1%	117%	98.7%
COc1nc2c(c(=O)n1C)CN(c1ccccc1)C(=O)CN2C	26.8% [100 µM]	24.7% [100 µM]	66.2% [100 µM]	69.3% [100 µM]	24.2% [100 µM]	49.1% [100 µM]	90.4% [100 µM]	39.1% [100 µM]
COC1=CC(=O)C[C@@H](C)[C@]12Oc1c(Cl)c(OC)cc(OC)c1C2=O	105%	78.3%	1.96% (active)	81.5%	85.2%	92.4%	75.5%	65.5%
Cc1c(C(=O)N[C@@H](Cc2ccccc2)C(=O)C(=O)NCCc2ccccc2)[nH]c2ccccc2c1=O	101%	124%	101%	105%	92.3%	106%	100%	103%
